# Experimental data: PubChem BioAssay (Tox21)
# Values without a mark were called inactive. Inconclusive results are not listed. Entries that show only a call come without a potency. Active and inactive are the calls of the source. Unless noted, the call rests on the fitted dose curve; in most records, active means well fitted curve in the direction sought with a large enough effect in the repeat runs; inconclusive means weak or mixed curves; inactive means flat fitted curve, though single readings scatter.
# Test: qHTS assay for small molecule disruptors of the mitochondrial membrane potential - cell viability (AID 720634; calls by dose curve;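 further: human HepG2 liver cancer cells; nearly all actives have a fitted effect of over 20% in size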)
# Details: HepG2 viability, ATP luminescence (CellTiter-Glo), 1 h; series mostly up to 83.2 µM
# Summary of the method: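 Viability of HepG2 cells is scored from ATP content by luminescence; cells are exposed to compound for 1 hr at 37 C and 5% CO2, then dosed with m-MPI dye before the CellTiter-Glo reagent.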
row,Compound,Potency
1,N#Cc1c(F)cccc1F,inactive
2,Nc1cnn([C@@H]2O[C@H](CO)[C@@H](O)[C@H]2O)c(=O)n1,inactive
3,CC[C@H](C)[C@@H](C(=O)O)n1sc2ccccc2c1=O,inactive
4,O=C1[C@H](CC[C@H](O)c2ccc(F)cc2)[C@@H](c2ccc(O)cc2)N1c1ccc(F)cc1,inactive
5,CC(C)(C)C(=O)OCOP(=O)(COCCn1cnc2c(N)ncnc21)OCOC(=O)C(C)(C)C,inactive
6,CC(=O)CC(=O)c1ccccc1,inactive
7,CCCCCCc1ccc(N)cc1,inactive
8,CC(=O)[C@@]1(O)CC[C@H]2[C@@H]3C[C@H](C)C4=CC(=O)CC[C@]4(C)[C@H]3CC[C@@]21C,inactive

# Test: qHTS assay to test for compound auto fluorescence at 590 nm (red) in HepG2 cells (AID 720674)
# Details: HepG2 autofluorescence, red 540/590 nm, 1 h; series mostly up to 91.3 µM
# Summary of the method: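 Seeding: 2,000 HepG2 cells/well, MEM/10% FBS, overnight 37 C. Dosing: compound vs DMSO. Incubation: 1 hr, 37 C, 5% CO2. Read: fluorescence 540 ex/590 em, Rose Bengal sodium as red reference.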
Compound,outcome,"fluorescence, relative to Rose Bengal"
CC1CCc2cc(F)cc3c(=O)c(C(=O)O)cn1c23 (stereo unspecified),inactive,–
CC1=CCC(C(C)C)C=C1 (stereo unspecified),inactive,–
CC(=O)c1ccc2c(c1)[C@H](NC(=O)c1ccc(F)cc1)[C@@H](O)C(C)(C)O2,inactive,–
C=C(C)C(=O)OC(C)C,inactive,–
CC(C)c1ccccc1C(C)C,inactive,–
CCOc1cc(OCC)c(C(=O)CCC(=O)O)cc1OCC,inactive,–
CC(C)CCCC(C)CCO (stereo unspecified),inactive,–
CC(C)(C)C1CCCCC1O (stereo unspecified),inactive,–
CCC(=O)OC(C)(C)C1CC=C(C)CC1 (stereo unspecified),inactive,–
Cc1ncsc1CCO,inactive,–
CCCOc1ccc2nc(NC(=O)OC)[nH]c2c1,inactive,–
COCCOCCOCCOCCOC,inactive,–
CC(=O)Nc1ccc(/C=N/NC(N)=S)cc1,inactive,–
COc1ccc(C(C)=O)cc1,inactive,–
N=C(N=C(N)N)N1CCOCC1,–,0.372% [at 18.6 µM]
CCCCCCCCCO,inactive,–
CC[C@H](C)[C@H](N)C(=O)O,inactive,–
Cc1cc(NC(=O)C(=O)O)cc(C)c1Oc1ccc(O)c2c1CCC2,inactive,–
O=C(C(=O)c1ccc(Br)cc1)c1ccc(Br)cc1,–,-0.609% [at 18.6 µM]

Compound,outcome,"fluorescence, relative to Rose Bengal"
C#CCOC(=O)[C@@H](C)Oc1ccc(Oc2ncc(Cl)cc2F)cc1,inactive,–
CC(C)=CCCC(C)CC=O (stereo unspecified),inactive,–
COCCO,inactive,–
O=C=NC1CCC(CC2CCC(N=C=O)CC2)CC1 (stereo unspecified),inactive,–
CC(C)c1cccc(C(C)C)c1NC(=O)NS(=O)(=O)c1cc(C(C)(C)O)co1,inactive,–
N#Cc1cc2ccccc2c2ccccc12,inactive,–
Nc1nc(N)c2nc(CNc3ccc(C(=O)N[C@@H](CCC(=O)O)C(=O)O)cc3)cnc2n1,inactive,–
C1=Cc2ccccc2C1,inactive,–
CCCCCc1ccc(N)cc1,inactive,–
Cc1cccc(OCCOc2cccc(C)c2)c1,inactive,–
Cc1ccc(C(=O)C(C)CN2CCCCC2)cc1 (stereo unspecified),inactive,–
N#Cc1c(F)cccc1F,inactive,–
Nc1cnn([C@@H]2O[C@H](CO)[C@@H](O)[C@H]2O)c(=O)n1,inactive,–
CC[C@H](C)[C@@H](C(=O)O)n1sc2ccccc2c1=O,inactive,–
O=C1[C@H](CC[C@H](O)c2ccc(F)cc2)[C@@H](c2ccc(O)cc2)N1c1ccc(F)cc1,inactive,–
CC(C)(C)C(=O)OCOP(=O)(COCCn1cnc2c(N)ncnc21)OCOC(=O)C(C)(C)C,inactive,–
CC(=O)CC(=O)c1ccccc1,inactive,–
CCCCCCc1ccc(N)cc1,inactive,–
CC(=O)[C@@]1(O)CC[C@H]2[C@@H]3C[C@H](C)C4=CC(=O)CC[C@]4(C)[C@H]3CC[C@@]21C,inactive,–
